From PubChem BioAssay (NCI)
Values joined by “and” are separate entries in the source; they are usually repeats but may differ in a detail not shown here. Equal entries are not always repeated. The panel holds about 83,000 compounds, 20% with a hit somewhere; the sample as a whole holds those more often.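 A percent growth of 40 corresponds to 60% growth inhibition; 0 means no net growth; -100 means all cells died. Active threshold: below 10.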 Active and inactive are the calls of the source.

Key:
Assay in all cases: NCI-60 one-dose screen, 48 h (100 = growth as untreated, 0 = no growth, -100 = all killed)
Conditions in all cases: 10 µM unless noted
[1] = tested on: HCT-15 colon
[2] = tested on: HT29 colon
[3] = tested on: SNB-75 CNS
[4] = tested on: SNB-19 CNS
[5] = tested on: U251 CNS
[6] = tested on: PC-3 prostate
[7] = tested on: SK-MEL-5 melanoma
[8] = tested on: UACC-62 melanoma
[9] = tested on: LOX IMVI melanoma
[10] = tested on: SK-MEL-28 melanoma
[11] = tested on: SK-MEL-2 melanoma
[12] = tested on: EKVX NSCLC
[13] = tested on: UO-31 renal
[14] = tested on: TK-10 renal
[15] = tested on: ACHN renal
[16] = tested on: CAKI-1 renal
[17] = tested on: A498 renal
[18] = tested on: CCRF-CEM leukemia
[19] = tested on: MOLT-4 leukemia
[20] = tested on: SN12C renal

SMILES | growth [1] | growth [2] | growth [3] | growth [4] | growth [5] | growth [6] | growth [7] | growth [8] | growth [9] | growth [10] | growth [11] | growth [12] | growth [13] | growth [14] | growth [15] | growth [16] | growth [17] | growth [18] | growth [19] | growth [20]
CC1=C(/C=C/C(C)=C/C=C/C(C)=C/C(=O)O)C(C)(C)CCC1 | 91.4% (inactive) and 81.1% (inactive) and 92% (inactive) | 88.7% (inactive) and 89.2% (inactive) and 96% (inactive) | 122% (inactive) and 72.2% (inactive) and 79.7% (inactive) | 86.1% (inactive) and 97.4% (inactive) and 90.3% (inactive) | 83.2% (inactive) and 87.1% (inactive) and 90.4% (inactive) | 88.3% (inactive) and 89.7% (inactive) and 101% (inactive) | 83.5% (inactive) and 86.5% (inactive) and 99.3% (inactive) | 73.2% (inactive) and 80.4% (inactive) and 61.3% (inactive) | 91% (inactive) and 85.3% (inactive) and 89.9% (inactive) | 109% (inactive) and 116% (inactive) | 87.5% (inactive) and 94.7% (inactive) | 84% (inactive) and 92.2% (inactive) and 87.7% (inactive) | 80.9% (inactive) and 64.5% (inactive) and 86.8% (inactive) | 101% (inactive) and 99.5% (inactive) and 109% (inactive) | 94.9% (inactive) and 98.9% (inactive) and 94.8% (inactive) | 81.3% (inactive) and 87% (inactive) and 82.9% (inactive) | 20.2% (inactive) and 109% (inactive) and 86.7% (inactive) |  |  | 
Cc1cccc(/C=C\C(=O)c2ccc(Cl)cc2)c1 | 89.5% (inactive) and 96.6% (inactive) | 84.1% (inactive) and 90.9% (inactive) | 98.9% (inactive) and 115% (inactive) | 91.6% (inactive) and 101% (inactive) | 80.3% (inactive) and 98.9% (inactive) | 89.6% (inactive) and 83.7% (inactive) | 108% (inactive) and 94.8% (inactive) | 96.8% (inactive) and 103% (inactive) | 89.2% (inactive) and 91.6% (inactive) | 106% (inactive) and 111% (inactive) | 94.9% (inactive) and 100% (inactive) | 91.1% (inactive) and 94.3% (inactive) | 68.3% (inactive) and 86.1% (inactive) | 75.5% (inactive) and 85.3% (inactive) | 102% (inactive) and 105% (inactive) | 90.1% (inactive) and 85.1% (inactive) | 78.9% (inactive) and 54.4% (inactive) | 84.3% (inactive) and 68.8% (inactive) | 90.2% (inactive) and 55% (inactive) | 
Cc1cc(=O)[nH]c(O)c1C#N | 98% (inactive) and 107% (inactive) | 109% (inactive) and 116% (inactive) | 72.5% (inactive) and 96.7% (inactive) | 98.4% (inactive) and 94.7% (inactive) | 101% (inactive) and 98.2% (inactive) | 114% (inactive) and 102% (inactive) | 100% (inactive) and 106% (inactive) | 97.7% (inactive) and 96.5% (inactive) | 98.5% (inactive) and 97.1% (inactive) | 98.2% (inactive) and 157% (inactive) | 108% (inactive) | 99.6% (inactive) and 99.9% (inactive) | 87.3% (inactive) and 105% (inactive) |  | 101% (inactive) and 95.7% (inactive) | 90.3% (inactive) and 60.5% (inactive) | 114% (inactive) and 111% (inactive) | 113% (inactive) and 90.3% (inactive) | 106% (inactive) and 101% (inactive) | 102% (inactive) and 93.7% (inactive)
C/C(=N\NC(=O)c1ccncc1)c1ccccc1O | 22.8% (inactive) and 23.3% (inactive) | 29.7% (inactive) and 29.1% (inactive) | 89.5% (inactive) and 50.9% (inactive) | 47.8% (inactive) and 46.6% (inactive) | 33.8% (inactive) and 33.4% (inactive) | 44.4% (inactive) and 35.8% (inactive) | 38.7% (inactive) and 50% (inactive) | 22% (inactive) and 30.6% (inactive) | 22.5% (inactive) and 10.9% (inactive) | 52.4% (inactive) and 63.1% (inactive) | 75.3% (inactive) and 18.8% (inactive) | 16.5% (inactive) and 31.5% (inactive) | 31.3% (inactive) and 20.6% (inactive) |  | 26.3% (inactive) and 26.5% (inactive) | 10.4% (inactive) | 68.9% (inactive) | 16% (inactive) and 15.8% (inactive) | 7.82% (active) and 10.7% (inactive) | 45.9% (inactive) and 46.9% (inactive)
CCN(CC)CCc1nc(-c2ccccc2)no1 | 78.8% (inactive) and 111% (inactive) | 64.3% (inactive) and 93.3% (inactive) | 82.1% (inactive) and 72.2% (inactive) | 89.7% (inactive) and 94.2% (inactive) | 52.7% (inactive) and 99.4% (inactive) | 81.3% (inactive) and 96.7% (inactive) | 84.6% (inactive) and 116% (inactive) | 77% (inactive) and 95.9% (inactive) | 63.9% (inactive) and 94.6% (inactive) | 89.5% (inactive) and 106% (inactive) | 98% (inactive) and 104% (inactive) | 90.6% (inactive) and 98.4% (inactive) | 65.9% (inactive) and 68.2% (inactive) |  | 83.2% (inactive) and 110% (inactive) | 92.3% (inactive) and 88.2% (inactive) |  | 44.2% (inactive) and 90.8% (inactive) | 101% (inactive) | 68% (inactive) and 80.8% (inactive)
Cc1ccc(S(=O)(=O)Nc2nc3ccccc3nc2Nc2ccc3nsnc3c2)cc1 | 32% (inactive) and 58.6% (inactive) | 47.5% (inactive) and 63.2% (inactive) | 63.3% (inactive) and 65.9% (inactive) | 47.7% (inactive) and 47.6% (inactive) | 26.1% (inactive) and 40.1% (inactive) | 42.8% (inactive) and 27.3% (inactive) | 18.7% (inactive) and 13.7% (inactive) | 19% (inactive) and 12.8% (inactive) | 65.8% (inactive) and 47% (inactive) | 49.8% (inactive) and 51.6% (inactive) | 7.36% (active) | 46.5% (inactive) and 49.7% (inactive) | 43.6% (inactive) and 22.3% (inactive) | 35.4% (inactive) and 53.3% (inactive) | 54.5% (inactive) and 61% (inactive) | 59.2% (inactive) and 31.3% (inactive) | 56.7% (inactive) and 11.7% (inactive) | 44.2% (inactive) | 35.3% (inactive) and 45.3% (inactive) | 
O=[N+]([O-])c1ccccc1N(S(=O)(=O)c1ccccc1)S(=O)(=O)c1ccccc1 | 105% (inactive) and 90.4% (inactive) | 109% (inactive) and 103% (inactive) | 96.2% (inactive) | 107% (inactive) and 98.6% (inactive) | 91.5% (inactive) and 87.8% (inactive) | 80.3% (inactive) and 77.7% (inactive) | 110% (inactive) | 76.1% (inactive) and 66% (inactive) | 98.7% (inactive) and 84.7% (inactive) | 115% (inactive) and 111% (inactive) | 106% (inactive) | 102% (inactive) and 85.1% (inactive) | 86.7% (inactive) and 67% (inactive) |  | 102% (inactive) and 93.4% (inactive) | 79.4% (inactive) and 56.3% (inactive) | 86.9% (inactive) and 98.6% (inactive) | 53.7% (inactive) and 105% (inactive) | -13.5% (active) and 103% (inactive) | 102% (inactive) and 99.2% (inactive)
CC(=O)Nc1ccc2cc3ccc(NC(C)=O)cc3nc2c1 | 103% (inactive) and 106% (inactive) | 97.3% (inactive) and 90.1% (inactive) | 71.1% (inactive) and 83.1% (inactive) | 79.2% (inactive) and 73.4% (inactive) | 74.3% (inactive) and 72.3% (inactive) | 75.1% (inactive) and 42.4% (inactive) | 92.2% (inactive) and 105% (inactive) | 82.2% (inactive) and 85.7% (inactive) | 89% (inactive) and 85.9% (inactive) | 110% (inactive) and 139% (inactive) | 95.9% (inactive) and 108% (inactive) | 80.6% (inactive) and 78.4% (inactive) | 79% (inactive) and 76% (inactive) | 136% (inactive) and 119% (inactive) | 79.1% (inactive) and 58.4% (inactive) | 45.9% (inactive) and 97.2% (inactive) |  |  | 54.9% (inactive) and 74.7% (inactive) | 52.6% (inactive) and 52.2% (inactive)
CC(CN=Cc1ccccc1O)N=Cc1ccccc1O (configuration not stated) | 105% (inactive) and 97.2% (inactive) | 115% (inactive) and 110% (inactive) | 104% (inactive) and 82.4% (inactive) | 96.1% (inactive) and 101% (inactive) | 96.6% (inactive) and 104% (inactive) | 96% (inactive) and 95.8% (inactive) | 102% (inactive) and 106% (inactive) | 107% (inactive) and 105% (inactive) | 101% (inactive) and 88.8% (inactive) | 117% (inactive) and 102% (inactive) | 154% (inactive) and 102% (inactive) | 102% (inactive) and 111% (inactive) | 107% (inactive) and 80.3% (inactive) | 110% (inactive) and 106% (inactive) | 103% (inactive) and 93.8% (inactive) | 93.6% (inactive) and 99.1% (inactive) | 121% (inactive) and 105% (inactive) | 92.3% (inactive) and 96.2% (inactive) | 120% (inactive) and 93.3% (inactive) | 
